In PubChem BioAssay AID1053118 (Broad Institute, 2014):
Measured potencies and affinities stand elsewhere. Values without a mark were called inactive.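 Rule for the calls: active = fitted half-maximal concentration for ATP signal loss at most twice the top valid dose; inconclusive = flat curve between -70 and -30%, or an invalid fit; inactive = flat within ±30%, wrong direction, or potency past limit.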

Assay: HepG2 cell cytotoxicity, dose response, cytotoxicity control, cherry-picks, set 5 (AID 1053118);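 note: 0% = neutral control wells and -100% = mitoxantrone positive control wells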
Conditions: HepG2 viability, ATP luminescence, 72 h; series mostly up to 26 µM; activity change, negative = cytotoxicity: at the top concentration
With `C[C@H]1CN([C@@H](C)CO)C(=O)c2cc(-c3ccccc3)cnc2O[C@@H]1CN(C)Cc1ccccc1` the “activity change, negative = cytotoxicity” value was -15.4%.
In the case of `CC(C)CNC(=O)c1coc(=O)c(Br)c1`, the “activity change, negative = cytotoxicity” value is reported as 6.5%.
In the case of `O=C(Nc1ccccc1F)N1C[C@@H]2[C@H](c3ccccc31)[C@H](CO)N2C(=O)C1CCOCC1`, the “activity change, negative = cytotoxicity” value is reported as -14.4% [at 23.5 µM].
For `COCC(=O)Nc1ccc2c(c1)C(=O)N(C)[C@@H]1CC[C@H](CC(=O)NCc3ccccc3Cl)O[C@@H]1CO2`, the “activity change, negative = cytotoxicity” value was -1.66%.
In the case of `COC(=O)C[C@H]1CC[C@H]2[C@H](COc3ccc(NC(=O)Cc4cccs4)cc3C(=O)N2C)O1`, the “activity change, negative = cytotoxicity” value is reported as -12.2%.
With `COc1ccc(CCNC(=O)C2CCN(Cc3nc(-c4ccccc4F)oc3C)CC2)cc1OC` the “activity change, negative = cytotoxicity” value was 11.5%.
For `O=S(=O)(c1ccccc1F)N1CC[C@@H]2[C@H]1c1cc(-c3cccc(F)c3)ccc1N[C@@H]2CO`, the “activity change, negative = cytotoxicity” value was -0.143%.
With `Cc1cc(C)n2ncc(C(=O)NCc3ccc(Cl)cc3)c2n1` the “activity change, negative = cytotoxicity” value was -17.4%.
With `C[C@@H]1CN([C@@H](C)CO)C(=O)c2cc(-c3ccccc3)cnc2O[C@@H]1CN(C)Cc1ccccc1` the “activity change, negative = cytotoxicity” value was -12.5%.
For `C[C@H]1CN([C@@H](C)CO)C(=O)c2cc(NC(=O)CCCN(C)C)ccc2O[C@@H]1CN(C)Cc1ccc(-c2ccccc2)cc1`, the “activity change, negative = cytotoxicity” value was -11.7%.
For `C[C@H](CO)N1C[C@H](C)[C@@H](CN(C)Cc2ccc(-c3ccccc3)cc2)Oc2ccc(NC(=O)CCCN(C)C)cc2C1=O`, the “activity change, negative = cytotoxicity” value was -3.63%.
In the case of `O=S(=O)(c1cccc(F)c1)N1CC[C@H]2[C@H](CO)Nc3ccc(-c4cccc(F)c4)cc3[C@H]21`, the “activity change, negative = cytotoxicity” value is reported as -7.37%.
In the case of `CCOC(=O)c1cnc(SCc2nc(N)nc(Nc3ccc(OC)cc3)n2)nc1N`, the “activity change, negative = cytotoxicity” value is reported as 22.1%.
In the case of `Cc1c(NC(=O)c2ccc3nsnc3c2)cccc1[N+](=O)[O-]`, the “activity change, negative = cytotoxicity” value is reported as 8.97%.
For `C[C@@H]1CN([C@@H](C)CO)C(=O)c2cc(-c3ccncc3)cnc2O[C@@H]1CN(C)C(=O)Cc1cccnc1`, the “activity change, negative = cytotoxicity” value was -2.12%.
In the case of `O=C(OCC(O)C(O)COC(=O)c1ccccc1)c1ccccc1` (stereo unspecified), the “activity change, negative = cytotoxicity” value is reported as -20%.
In the case of `C[C@@H](O)C#Cc1ccc2c(c1)O[C@@H](CN(C)C)[C@@H](C)CN([C@@H](C)CO)S2(=O)=O`, the “activity change, negative = cytotoxicity” value is reported as -17.3%.
In the case of `N#Cc1ccc(-c2ccc3c(c2)[C@@H]2[C@@H](CCN2S(=O)(=O)c2ccccc2F)[C@H](CO)N3)cc1`, the “activity change, negative = cytotoxicity” value is reported as 1.1%.
With `CN1c2ccc(-c3ccccc3)cc2[C@@H]2[C@@H](CCN2C(=O)CN2CCOCC2)[C@H]1CO` the “activity change, negative = cytotoxicity” value was 8.94% [at 23.5 µM].
In the case of `O=S(=O)(c1ccccc1F)N1CC[C@@H]2[C@H](CO)Nc3ccc(-c4cccc(F)c4)cc3[C@@H]21`, the “activity change, negative = cytotoxicity” value is reported as -3.15%.
In the case of `CCCc1cc(C(=O)OC)c(NC(=O)CCC(=O)O)s1`, the “activity change, negative = cytotoxicity” value is reported as -20.8%.
With `Cc1cccc(NC(=O)c2ccc(C3SCC(=O)N3CCc3ccccc3)cc2)c1` (stereo unspecified) the “activity change, negative = cytotoxicity” value was -23.6%.
In the case of `CN1c2ccc(-c3ccccc3)cc2[C@@H]2[C@@H](CCN2C(=O)CN2CCOCC2)[C@@H]1CO`, the “activity change, negative = cytotoxicity” value is reported as -2.17% [at 23.5 µM].
In the case of `O=S(=O)(c1cccc(F)c1)N1CC[C@@H]2[C@H]1c1cc(-c3cccc(F)c3)ccc1N[C@@H]2CO`, the “activity change, negative = cytotoxicity” value is reported as -7.33%.
In the case of `C[C@H](O)C#Cc1ccc2c(c1)O[C@@H](CN(C)C)[C@H](C)CN([C@H](C)CO)S2(=O)=O`, the “activity change, negative = cytotoxicity” value is reported as -10.7%.
For `C[C@@H]1CN([C@@H](C)CO)C(=O)c2cccc(NC(=O)Nc3ccc(C(F)(F)F)cc3)c2O[C@H]1CN(C)C(=O)Nc1cccc2ccccc12`, the “activity change, negative = cytotoxicity” value was -23.2%.
In the case of `NC(=O)C1=C[C@H](c2coc3ccccc3c2=O)C[C@H](OCCCCO)O1`, the “activity change, negative = cytotoxicity” value is reported as -5.67%.
With `CS(=O)(=O)N1CCN(c2ccc(NC(=O)c3ccc([N+](=O)[O-])o3)cc2)CC1` the “activity change, negative = cytotoxicity” value was -28.3%.
With `CO[C@H]1CN(C)C(=O)c2cc(NC(=O)Nc3cc(Cl)cc(Cl)c3)ccc2OC[C@@H](C)NC[C@@H]1C` the “activity change, negative = cytotoxicity” value was -10.7%.
For `CO[C@H]1CN(C)C(=O)c2cc(NC(=O)Nc3cc(Cl)cc(Cl)c3)ccc2OC[C@H](C)NC[C@@H]1C`, the “activity change, negative = cytotoxicity” value was -14.9%.
In the case of `C[C@H]1CN([C@@H](C)CO)C(=O)c2cc(-c3ccccc3)cnc2O[C@H]1CN(C)Cc1ccccc1`, the “activity change, negative = cytotoxicity” value is reported as -17.2%.
With `CCOc1ccccc1NC(=O)c1c(NC(=O)CCC(=O)O)sc2c1CCCCC2` the “activity change, negative = cytotoxicity” value was -28.2%.
For `COc1cccc(-c2ccc3c(c2)[C@@H]2[C@@H](CCN2S(=O)(=O)c2cccc(OC)c2)[C@H](CO)N3)c1`, the “activity change, negative = cytotoxicity” value was -18.7%.
In the case of `CC1(C)Cc2c(C#N)c(SCC(=O)c3ccccc3)nc(N3CCOCC3)c2CS1`, the “activity change, negative = cytotoxicity” value is reported as 1.34%.
With `CO[C@@H]1CN(C)C(=O)c2cc(NC(=O)Nc3ccc(Cl)c(Cl)c3)ccc2OC[C@H](C)NC[C@H]1C` the “activity change, negative = cytotoxicity” value was -17.4%.
With `COCC(=O)Nc1ccc2c(c1)C(=O)N(C)[C@H]1CC[C@H](CC(=O)NCc3ccccc3Cl)O[C@@H]1CO2` the “activity change, negative = cytotoxicity” value was -9.97% [at 23.5 µM].
